Experimental data published in PubChem BioAssay AID1240 (Sanford-Burnham Center for Chemical Genomics, 2008).
Out of some 50,000 compounds screened, about 800 (1.6%) showed an effect of 50% or more. The sample holds strong results, similar compounds and a random draw of the others, so the mix is not that of the screen.

What follows are compounds tested against Bcl-2-like protein 10 (Homo sapiens) (UniProt Q9HD36) (assay: TR3 peptide-Bcl-B binding displacers, biochemical primary FP assay, phenotype converters (AID 1240;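 note: 0% = Bcl-B with tracer peptide and DMSO and 100% = tracer peptide lacking Bcl-B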)). Details: GST-Bcl-B / FITC-TR3 peptide fluorescence polarization; stronger effect = higher value; compound at 3.75 mg/L.
Bcl-2-like protein 10 (Homo sapiens), sequence (Q9HD36 whole entry, looked up): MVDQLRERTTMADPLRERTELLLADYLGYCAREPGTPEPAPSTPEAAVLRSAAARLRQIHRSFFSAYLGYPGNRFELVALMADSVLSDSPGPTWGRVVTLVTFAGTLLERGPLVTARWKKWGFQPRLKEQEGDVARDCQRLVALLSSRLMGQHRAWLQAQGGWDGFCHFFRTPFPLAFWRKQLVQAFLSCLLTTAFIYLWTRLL
With `O=C(COc1ccccc1)Nc1ccc2nn(-c3ccc(Cl)cc3)nc2c1` the displacement was 6.3%. `COc1ccc(C2CC(C(F)(F)F)n3ncc(C(=O)NC(C)(C)C)c3N2)cc1` (configuration not stated) gave a displacement of 3.6%. Work on `CCOC(=O)c1c(NC(=O)c2ccc(OC(C)C)c(OCC)c2)sc2ccccc12` yielded a displacement of 80%. In the case of `CC(=O)NC1=NC(=O)/C(=C\c2ccccc2F)S1`, the displacement is reported as 107%. For `COc1ccc2c(c1)cc(C(=O)NN)n2C`, the displacement was 67.4%. `O=C(/C=C\Nc1ccc2c(c1)OCO2)c1ccc(F)cc1` showed a displacement of -2.4%. Work on `O=C1OC(c2cccc(Cl)c2)=N/C1=C\c1ccccc1[N+](=O)[O-]` yielded a displacement of 7%. `CCc1ccc2oc(-c3cccc(NC(=O)c4ccc5c(c4)OCCO5)c3)nc2c1` showed a displacement of 0.9%. Work on `CCOc1cc(/C=C2/C=C(c3ccc(OC)cc3)OC2=O)cc(I)c1OC` yielded a displacement of -6%. `CC(=O)c1cccc(NC(=O)CC2S/C(=N\N=C\c3cccs3)NC2=O)c1` (configuration not stated) showed a displacement of -3.9%. In the case of `O=C(O)CCCCCN1C(=O)C(=O)/C(=C(/O)c2ccccc2)C1c1cccc(F)c1` (configuration not stated), the displacement is reported as -11.9%. Compound `Oc1ccccc1C=Nc1ccc2c(c1)ncn2-c1ccccc1` has a displacement of 15.5%. `CC1=Nc2ccccc2/C1=C\c1sc(=S)n(-c2ccccc2)c1O` showed a displacement of 104%. Work on `COc1ccc2c(c1)C1C=CCC1C(c1cccc([N+](=O)[O-])c1)N2` (configuration not stated) yielded a displacement of -2.3%. `COc1ccccc1OCCn1cc(/C=C2/SC(=S)N(Cc3ccccc3)C2=O)c2ccccc21` was tested, and the displacement was 112%. With `COc1ccc(C2Nc3ccccc3NC3=C2C(=O)CC(c2ccccc2)C3)c(OC)c1` (configuration not stated) the displacement was 5.9%. `CC(C)(C)c1ccc(OCCn2cc(/C=C3/SC(=S)NC3=O)c3ccccc32)cc1` showed a displacement of 15.2%. `O=C1NC(=Nc2ccc(O)cc2)S/C1=C/C=C/c1ccccc1` showed a displacement of -5.6%. `CN1CCN(Cc2c(O)ccc3cc(-c4nc5ccccc5s4)c(=O)oc23)CC1` was tested, and the displacement was 121%. `Cc1ccc(CN2CCN(/N=C\c3cc(Br)ccc3O)CC2)cc1` showed a displacement of -6%. Work on `COc1ccc2[nH]c3c(c2c1)CCn1c-3nc2scc(-c3ccccc3)c2c1=O` yielded a displacement of 0.2%. Compound `Cc1onc(-c2c(Cl)cccc2Cl)c1C(=O)Nc1ccc(N(C)C)cc1` has a displacement of 12.1%. For `COc1ccc(NC(=S)NC(=O)c2cccs2)cc1`, the displacement was -9.3%. `N#CC(C#N)=Cc1cn(CC(=O)Nc2ccccc2)c2ccccc12` was tested, and the displacement was -17.6%. `COC(=O)c1ccc(C(=O)OC)c(NC(=O)COc2ccc(Cl)cc2C)c1` was tested, and the displacement was 5.4%. `COc1ccc(-c2csc(-c3cc4cc(Cl)cc(Cl)c4oc3=O)n2)cc1` was tested, and the displacement was 75%. Compound `Oc1ccccc1N=Cc1c(O)c(I)cc2oc3c(c12)CCCC3` has a displacement of 130%. `CCCOc1cccc(NC(=O)c2c(-c3ccccc3)noc2C)c1` was tested, and the displacement was -5.5%. Compound `CCOC(=O)c1c(N)sc(C(=O)Nc2ccccc2F)c1C` has a displacement of 12.7%. `COC(=O)c1cc(-c2cccs2)nc2ccc(Br)cc12` gave a displacement of 104%. For `COc1ccccc1NC(=O)c1c(NC(=O)Cc2ccccc2)sc2c1CCCCC2`, the displacement was 9.3%. In the case of `CN1C(=O)/C(=C/c2ccc(O)c(O)c2)SC1=S`, the displacement is reported as 14%. `Cc1cc(=O)n2cc(Br)ccc2n1` showed a displacement of 0.1%. `COc1cc(C=C2C(=O)NC(=O)NC2=O)ccc1OCc1c(C)no[n+]1[O-]` gave a displacement of -3.9%. With `CCc1ccccc1N1C(=O)CC(Sc2nc(C)cc(C)n2)C1=O` (configuration not stated) the displacement was 10.8%. `COc1ccc(/C=C2/SC(=Nc3ccc(F)cc3)NC2=O)c(OC)c1` showed a displacement of 11.6%. In the case of `O=C(COc1ccc(Cl)cc1Br)NNC(=O)c1ccncc1`, the displacement is reported as -4.5%. `Cc1ccc(OCC(=O)NN)c(Br)c1` was tested, and the displacement was -6.5%. Compound `Cc1ccc(-c2nn(-c3ccccc3)cc2/C=C(\C#N)C(N)=O)o1` has a displacement of 61.7%. Compound `Cc1nc([N+](=O)[O-])cn1-c1cccc(O)c1` has a displacement of 3%. `C=CCN1C(=O)C(Cc2ccccc2)S/C1=N/N=C/c1ccccc1` (configuration not stated) was tested, and the displacement was 3%. In the case of `COc1ccccc1C=C1C(=O)c2ccccc2C1=O`, the displacement is reported as 11.5%. `CN1C(=O)NC(=O)/C(=C/c2ccc(-c3ccc(Cl)cc3)o2)C1=O` was tested, and the displacement was 37%. Work on `O=C(CSc1nc2sc3c(c2c(=O)[nH]1)CCCC3)NCc1ccccn1` yielded a displacement of -0.6%. `NC(=O)C1CCN(C(=O)c2ccc([N+](=O)[O-])cc2)CC1` was tested, and the displacement was 4.4%. Compound `COC1C(C)=C(c2ccccc2F)C(=O)N1Cc1ccccc1` (configuration not stated) has a displacement of 14.3%. With `COc1cc(/C=C(/C#N)c2nc3ccccc3[nH]2)c([N+](=O)[O-])cc1OCCC(C)C` the displacement was 69.6%. `C=CCOc1c(Br)cc(/C=C2/N=C(c3ccccc3)OC2=O)cc1OC` was tested, and the displacement was -4.9%. `COc1ccc(C)cc1NC(=O)COc1ccc(Br)cc1C` was tested, and the displacement was 7.7%. `CC1=C(C(=O)Nc2ccc(C)cc2)C(c2ccc(F)cc2)NC(=S)N1` (configuration not stated) was tested, and the displacement was -4.5%. With `O=C(COc1ccc([N+](=O)[O-])cc1)NNC(=O)c1ccccc1Cl` the displacement was 11.6%. `CN(C)c1ccc(-c2ncnn2-c2sc3c(c2C#N)CCCC3)cc1` showed a displacement of 3.1%. With `CC(=O)C1=C(O)C(=O)N(c2nc3ccccc3s2)C1c1ccccc1F` (configuration not stated) the displacement was -8.5%. `Cc1c(-c2ccc(Cl)cc2)nc2ccccc2c1C(=O)O` was tested, and the displacement was -6.5%. Compound `O=C(CSc1nc2sc3c(c2c(=O)[nH]1)CCCC3)NCc1ccccc1` has a displacement of -18.5%. Work on `CCOc1cc(C=C2C(=O)NC(=O)NC2=O)ccc1OCc1cccc2ccccc12` yielded a displacement of 58.6%. For `N#Cc1c(NCc2ccccc2)ccnc1SCc1ccccc1`, the displacement was -4.8%. Compound `O=C1NN(c2ccccc2)C(=O)/C1=C\C=C\c1ccccc1` has a displacement of 30.9%. With `O=C(/C=C/c1ccccc1)C1=C(O)C(=O)N(c2ccccn2)C1c1ccccc1F` (configuration not stated) the displacement was 93.5%. `CCOC(=O)C(C)Oc1cc2oc(=O)cc(-c3ccccc3)c2cc1CC` (configuration not stated) showed a displacement of 11%. Work on `CC1CCc2c(nc3ccccc3c2C(=O)O)C1` (configuration not stated) yielded a displacement of -14.7%. With `CCOC(=O)c1c(NC(=O)c2ccc(Cl)cc2)sc2ccccc12` the displacement was 39.1%. In the case of `COc1cccc(OCCn2cc(/C=C3/SC(=S)NC3=O)c3ccccc32)c1`, the displacement is reported as -15.1%. Compound `O=c1c2ccccc2nc(/C=C/c2cccc([N+](=O)[O-])c2)n1-c1cccc2ccccc12` has a displacement of 5%. `COc1ccccc1N1C(=O)c2ccc3c4c(ccc(c24)C1=O)CC3` was tested, and the displacement was 13.4%. `CCOc1cc(/C=C2/SC(=S)N(CC)C2=O)cc(Br)c1OCCOc1cccc(OC)c1` was tested, and the displacement was 92.3%. For `O=c1c2c3c(sc2[nH]c(=S)n1-c1ccccc1)CCC3`, the displacement was -2.5%. Work on `COc1ccc(C(=O)/C=C/c2ccc(-c3ccccc3[N+](=O)[O-])o2)cc1` yielded a displacement of 13.8%. In the case of `O=C(COc1ccccc1[N+](=O)[O-])Nc1ccc2oc(-c3ccccc3F)nc2c1`, the displacement is reported as 2.9%. For `O=C(Nc1ccc(Cl)cn1)c1ccc(-c2ccc([N+](=O)[O-])cc2)o1`, the displacement was 13.9%. `CCCCc1ccc(-c2csc(/C(C#N)=C/c3ccc(OC)c(OC)c3)n2)cc1` showed a displacement of 4.8%. In the case of `CCOC(=O)C1C(=O)NCC2CCCC21` (configuration not stated), the displacement is reported as 4.6%.
